From article PMC4336329 (PLoS ONE, 2015)
Screen size: about 310,000 compounds; about 14,000 (4.5%) showed an effect of 50% or more. The effect is printed as a negative number. The list comes from a sample in which strong results are over-represented; it also holds similar structures and randomly drawn compounds.

target: human ether-à-go-go-related gene (hERG) potassium channel (human, UniProt Q12809); assay: primary screen, population patch clamp on CHO cells stably expressing hERG; higher = less effect of the substance
Sequence (Q12809 whole entry, looked up): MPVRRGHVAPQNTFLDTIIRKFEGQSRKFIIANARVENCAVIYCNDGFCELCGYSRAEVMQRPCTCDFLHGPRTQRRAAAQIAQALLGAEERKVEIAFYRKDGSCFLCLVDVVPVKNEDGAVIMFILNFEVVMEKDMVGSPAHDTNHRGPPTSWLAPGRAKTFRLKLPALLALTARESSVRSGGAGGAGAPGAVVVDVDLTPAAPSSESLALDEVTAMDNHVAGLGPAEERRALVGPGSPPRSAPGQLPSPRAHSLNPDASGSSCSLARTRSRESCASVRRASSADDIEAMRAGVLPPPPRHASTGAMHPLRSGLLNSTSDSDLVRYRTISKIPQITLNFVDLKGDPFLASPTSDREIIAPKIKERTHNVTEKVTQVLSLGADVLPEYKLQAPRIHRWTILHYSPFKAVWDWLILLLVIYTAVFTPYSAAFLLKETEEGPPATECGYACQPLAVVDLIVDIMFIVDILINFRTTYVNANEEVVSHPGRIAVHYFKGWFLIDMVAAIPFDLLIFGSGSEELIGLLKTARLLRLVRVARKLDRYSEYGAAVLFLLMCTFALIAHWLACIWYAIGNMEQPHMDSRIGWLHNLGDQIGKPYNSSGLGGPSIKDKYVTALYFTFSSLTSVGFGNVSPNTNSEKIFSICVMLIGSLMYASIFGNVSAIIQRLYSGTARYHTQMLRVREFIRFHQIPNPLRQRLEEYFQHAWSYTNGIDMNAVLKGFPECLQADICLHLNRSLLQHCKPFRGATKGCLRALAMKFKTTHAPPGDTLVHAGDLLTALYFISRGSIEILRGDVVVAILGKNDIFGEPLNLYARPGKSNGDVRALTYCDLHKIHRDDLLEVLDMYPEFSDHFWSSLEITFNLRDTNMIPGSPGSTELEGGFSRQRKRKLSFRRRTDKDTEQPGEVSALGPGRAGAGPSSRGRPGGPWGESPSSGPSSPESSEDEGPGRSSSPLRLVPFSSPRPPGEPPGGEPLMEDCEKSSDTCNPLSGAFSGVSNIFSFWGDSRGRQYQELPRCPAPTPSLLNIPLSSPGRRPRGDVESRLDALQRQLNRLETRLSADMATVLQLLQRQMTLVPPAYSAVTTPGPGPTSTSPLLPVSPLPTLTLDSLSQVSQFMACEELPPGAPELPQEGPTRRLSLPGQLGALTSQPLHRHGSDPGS
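Further: peak tail current of the secondary pulse compared with the same well before compound.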

| SMILES | hERG current change (%, negative = inhibition) at 10uM [%] |
| --- | --- |
| COc1ccc2cc(C(c3nnnn3C3CCCCC3)N3CCCCCC3)c3nnnn3c2c1 (stereo not drawn) | 4.6 |
| O=C(CC1C(=O)NCCN1C(=O)c1ccc([N+](=O)[O-])cc1)Nc1ccc(F)cc1 (stereo not drawn) | -21.8 |
| Cc1nc2ccccn2c1C(=O)NCc1cccnc1 | -3.36 |
| Cc1cc(C(=O)NCCCN2CCN(c3cc(Cl)ccc3C)CC2)n(-c2ccccc2)n1 | -89.2 |
| COC(=O)c1ccc(C(=O)N(CCN(C)C)c2nc3c(Cl)cccc3s2)cc1.Cl | -54.9 |
| CCOC(=O)C1(Cc2cccc(OC)c2)CCN(C(C)CC(C)(C)O)CC1 (stereo not drawn) | -28.5 |
| CCOc1ccc(-n2c(SCc3nc(-c4cccs4)no3)nnc2-c2ccncc2)cc1 | -59.7 |
| COc1cccc2c1c(NC(=O)Nc1ccc(F)cc1F)nn2C | 15.3 |
| O=C(Nc1cccnc1)c1ccc(C(=O)Nc2cccnc2)cc1 | 29.7 |
| CC(=O)c1c2c3c(cccc3n(C)c1=O)C(=O)c1ccccc1-2 | -1.1 |
| CC1CCN(CCCCOc2cccc(Br)c2)CC1.O=C(O)C(=O)O | -69 |
| O=C(Nc1cccc(F)c1)c1ccc2ncsc2c1 | 9.49 |
| Cc1ccc(-n2nc3ccc(NC(=O)/C=C/c4ccco4)cc3n2)cc1 | 7.32 |
| O=C(OCc1cccc([N+](=O)[O-])c1)c1ccc[nH]c1=O | 17.2 |
| O=C(c1ccco1)N1CCN(c2ccnc3cc(Cl)ccc23)CC1 | -71.5 |
| O=C1c2ccccc2NC(c2ccc(F)cc2)N1Cc1ccccc1 (stereo not drawn) | -9.65 |
| CC(C)[C@H](N)c1nnc(SCC(=O)c2ccc(Cl)cc2)o1.Cl | -14.2 |
| COc1cccc(OC)c1OCCCCCCN1CCN(C)CC1.Cl | 8.54 |
| C=CCNC(=O)c1c(-c2c(F)cccc2Cl)noc1C | -1.62 |
| O=C(CCN1C(=O)c2ccccc2C1=O)NCc1ccc(Cl)cc1 | -16.9 |
| Cc1ccc(NC(=S)N(C)N)cc1Cl | 16.8 |
| CCCN1C(=O)c2ccccc2NC1c1ccc(Cl)c(Cl)c1 (stereo not drawn) | 6.85 |
| COc1ccc(/C=N/Nc2ncnc3sc(C)c(C)c23)cc1 | -8.19 |
| Clc1ccc(-c2csc(Nc3cccnc3)n2)cc1 | 13.5 |
| CCC(N=c1cc(-c2ccc(OC)c(OC)c2)oc2ccc(C)cc12)C(=O)O (stereo not drawn) | -20.7 |
| O=c1c2ccccc2nnn1CSc1nc2ccccc2c(=O)n1Cc1ccco1 | -6.44 |
| Cc1cc(C2(c3ccc(O)c(C)c3)C(=O)N(C)c3ccc(Br)cc32)ccc1O | -2.28 |
